Values joined by “and” are separate entries in the source; they are usually repeats but may differ in a detail not shown here. Equal values may be shown once. The campaign covered roughly 5,500 compounds. About 2,000 (36%) were called active. Inconclusive results (about 18%) are left out. Rule as the data show it: active = normalized growth mostly below about 0.91 (no sharp cut-off); inconclusive = no clear call, values can overlap the other calls; inactive = mostly above about 0.92. Some of the results follow.
Test: chemical genetic growth profiling, strain panel (AID 1159580);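 also: tested at 20 µM; growth read once vehicle control cultures reached saturation at 30 °C; 1 = growth at the plate median or of vehicle wells; lower values mean less growth of the strain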
Details: S. cerevisiae deletion strains, growth OD

Measured: normalized growth

NC[C@H]1O[C@H](O[C@H]2[C@H](O)[C@@H](O[C@H]3O[C@H](CO)[C@@H](O)[C@H](N)[C@H]3O)[C@H](N)C[C@@H]2N)[C@H](N)C[C@@H]1O
inactive: locus YAL013W, strain DEP1, stronger effect = lower value 1 | locus YAL021C, strain ccr4, stronger effect = lower value 0.979 | locus YAL026C, strain drs2, stronger effect = lower value 1.01 | locus YAL030W, strain snc1, stronger effect = lower value 1.01 | locus YBL061C, strain skt5, stronger effect = lower value 1.01 | locus YBR009C, strain hhf1, stronger effect = lower value 1.05 | locus YBR021W, strain FUR4, stronger effect = lower value 1.02 | locus YBR023C, strain chs3, stronger effect = lower value 1.01 | locus YBR171W, strain sec66, stronger effect = lower value 1.01 | locus YBR229C, strain ROT2, stronger effect = lower value 1.01 | locus YBR231C, strain swc5, stronger effect = lower value 0.987 | locus YBR279W, strain paf1, stronger effect = lower value 1.02 | locus YCL011C, strain gbp2, stronger effect = lower value 1.02 | locus YCL016C, strain dcc1, stronger effect = lower value 1.02 | locus YCL029C, strain bik1, stronger effect = lower value 1.02 | locus YCL061C, strain MRC1, stronger effect = lower value 0.994 | locus YCL069W, strain vba3, stronger effect = lower value 1.01 | locus YCR088W, strain abp1, stronger effect = lower value 1.01 | locus YDL005C, strain med2, stronger effect = lower value 1 | locus YDL035C, strain GPR1, stronger effect = lower value 1 | locus YDL040C, strain nat1, stronger effect = lower value 1.02 | locus YDL074C, strain BRE1, stronger effect = lower value 0.971 | locus YDL101C, strain DUN1, stronger effect = lower value 0.997 | locus YDL134C, strain PPH21, stronger effect = lower value 1.01 | locus YDL185W, strain tfp1, stronger effect = lower value 1 | locus YDL192W, strain arf1, stronger effect = lower value 1.01 | locus YDR001C, strain nth1, stronger effect = lower value 1.01 | locus YDR069C, strain doa4, stronger effect = lower value 0.985 | locus YDR101C, strain arx1, stronger effect = lower value 1.02 | locus YDR137W, strain rgp1, stronger effect = lower value 0.99 | locus YDR159W, strain sac3, stronger effect = lower value 0.987 | locus YDR162C, strain NBP2, stronger effect = lower value 1.01 | locus YDR195W, strain ref2 1.01 | locus YDR297W, strain sur2, stronger effect = lower value 1.01 | locus YDR318W, strain mcm21, stronger effect = lower value 1.02 | locus YDR334W, strain swr1, stronger effect = lower value 1.02 | locus YDR335W, strain msn5, stronger effect = lower value 1.01 | locus YDR388W, stronger effect = lower value 1.02 | locus YDR392W, strain spt3, stronger effect = lower value 0.907 | locus YDR502C, strain sam2, stronger effect = lower value 1 | locus YEL003W, strain gim4, stronger effect = lower value 1.03 | locus YEL037C, strain rad23, stronger effect = lower value 1.02 | locus YEL061C, strain CIN8 (second series), stronger effect = lower value 1.02 | locus YEL061C, strain CIN8, stronger effect = lower value 0.988 | locus YER015W, strain faa2, stronger effect = lower value 1.02 | locus YER016W, strain bim1, stronger effect = lower value 1.01 | locus YER110C, stronger effect = lower value 1.01 | locus YER111C, strain swi4, stronger effect = lower value 1.01 | locus YER155C, strain BEM2 (second series), stronger effect = lower value 0.911 | locus YER155C, strain BEM2, stronger effect = lower value 1.02 | locus YER167W, strain BCK2, stronger effect = lower value 1.01 | locus YFR010W, strain ubp6, stronger effect = lower value 1.02 | locus YGL078C, strain dbp3, stronger effect = lower value 1 | locus YGL086W, strain mad1, stronger effect = lower value 0.991 | locus YGL167C, strain pmr1, stronger effect = lower value 1.01 | locus YGL173C, strain kem1, stronger effect = lower value 1.01 | locus YGL227W, strain vid30, stronger effect = lower value 1.01 | locus YGL240W, strain doc1, stronger effect = lower value 0.978 | locus YGL248W, strain PDE1, stronger effect = lower value 0.999 | locus YGL253W, strain hxk2, stronger effect = lower value 1.01 | locus YGR135W, strain pre9, stronger effect = lower value 1.01 | locus YGR252W, strain gcn5, stronger effect = lower value 0.944 | locus YHR013C, strain ard1, stronger effect = lower value 0.952 | locus YHR027C, strain rpn1, stronger effect = lower value 1.02 | locus YHR030C, strain SLT2, stronger effect = lower value 1.01 and 0.98 | locus YHR079C, strain IRE1 (second series), stronger effect = lower value 1.02 | locus YHR079C, strain IRE1, stronger effect = lower value 0.985 | locus YHR094C, strain hxt1, stronger effect = lower value 1.02 | locus YHR129C, strain ARP1, stronger effect = lower value 1.01 | locus YHR142W, strain chs7, stronger effect = lower value 1.03 | locus YHR200W, strain rpn10, stronger effect = lower value 1.01 | locus YIL066C, strain RNR3, stronger effect = lower value 1 | locus YIL073C, strain SPO22, stronger effect = lower value 1.05 | locus YIL125W, strain kgd1, stronger effect = lower value 1 | locus YIR030C, strain dcg1, stronger effect = lower value 1.02 | locus YJL092W, strain hpr5, stronger effect = lower value 1.02 | locus YJL095W, strain BCK1 (second series), stronger effect = lower value 1.04 | locus YJL095W, strain BCK1, stronger effect = lower value 0.985 and 0.999 | locus YJL115W, strain asf1, stronger effect = lower value 1.01 | locus YJL129C, strain trk1, stronger effect = lower value 1 | locus YJL134W, strain LCB3, stronger effect = lower value 1.01 | locus YJL154C, strain vps35, stronger effect = lower value 1.02 | locus YJL164C, strain tpk1, stronger effect = lower value 1.03 | locus YJL166W, strain qcr8, stronger effect = lower value 0.979 | locus YJL168C, strain set2, stronger effect = lower value 1.01 | locus YJL187C, strain SWE1 (second series), stronger effect = lower value 1 | locus YJL187C, strain SWE1, stronger effect = lower value 1.03 | locus YJR043C, strain POL32, stronger effect = lower value 0.98 | locus YJR066W, strain TOR1, stronger effect = lower value 0.951

From PubChem BioAssay AID1159580 (chemical genetic matrix, 2015)
